Screening results deposited in PubChem by several laboratories.
CYP2C9 inhib – human CYP2C9 inhibition; P11712; CYP2C9 Supersomes, luciferin-H conversion, luminescence; inhibition, % at 5 µM; 96,000 tested, 20% active; AID 777;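 active means blocking of liver enzyme CYP2C9 beyond about 50% at 5 µM, limit read from the data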
Target sequence (P11712 whole entry, looked up): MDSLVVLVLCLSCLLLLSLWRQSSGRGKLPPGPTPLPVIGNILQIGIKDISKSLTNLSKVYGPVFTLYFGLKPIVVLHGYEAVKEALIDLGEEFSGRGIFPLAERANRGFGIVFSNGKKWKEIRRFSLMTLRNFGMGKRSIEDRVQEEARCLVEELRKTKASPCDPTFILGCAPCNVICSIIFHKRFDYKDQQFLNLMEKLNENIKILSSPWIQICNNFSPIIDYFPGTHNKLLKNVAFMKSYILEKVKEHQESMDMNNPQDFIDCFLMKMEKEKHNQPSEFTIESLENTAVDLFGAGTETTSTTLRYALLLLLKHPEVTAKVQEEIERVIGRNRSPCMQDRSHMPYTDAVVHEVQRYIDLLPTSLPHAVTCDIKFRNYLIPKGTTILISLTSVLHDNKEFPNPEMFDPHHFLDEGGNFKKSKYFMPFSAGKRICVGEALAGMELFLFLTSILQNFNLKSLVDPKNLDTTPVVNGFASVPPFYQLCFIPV
CYP2C19 inh – blocks human cytochrome P450 2C19; P33261; CYP2C19 Supersomes, luciferin-H EGE luminescence, 30 min; 96,000 tested, 21% active; inhibition, % at 5 µM;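 active means CYP2C19 inhibition above a set limit at 5 µM in the primary screen, cut at about 50% in these data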
PostGolgi ctrl – growth of the yeast control strain, post-Golgi counter-screen. efflux-deficient yeast background strain, growth absorbance A615, 16 h. inhibition, % at 10 µM. 98,000 tested, 5% active. AID 738
CYP2C19 activ – activators of human cytochrome P450 2C19; P33261; recombinant CYP2C19, luciferin-H EGE luminescence; active compounds read high; 0 = fully inhibited enzyme, 1 = untreated enzyme; activation factor at 5 µM; 96,000 tested, under 10 active;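 active means activation factor of at least 2 at 5 µM in the primary screen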
CYP2C9 act – activators of human CYP2C9. P11712. 96,000 tested, 1.4% active. recombinant CYP2C9, luciferin-H conversion, luminescence; active compounds read high; factor 1 = untreated enzyme, 0 = blocked. activation factor at 5 µM;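 active means activation factor of 2 or more for CYP2C9 at a 5 µM dose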
PostGolgi yeast – growth inhibition of a yeast mutant, post-Golgi transport screen. inhibition, % at 10 µM. post-Golgi transport phenotypic cell assay. 98,000 tested, 0.9% active;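 further: yeast cells grown in 1536-well plates; yeast grown about 18 h at 30C before absorbance read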
A number is an active result; n = inactive; x = not tested or not shown. Shown are actives, neighbours in structure and some others; about 32% of the full set was active somewhere. Unless noted, no stated cut-off is given here; in the data, active means inhibition above about 30%; inactive means the rest.

SMILES	CYP2C9 inhib	CYP2C19 inh	PostGolgi ctrl	CYP2C19 activ	CYP2C9 act	PostGolgi yeast
O=C(c1ccc(CS(=O)(=O)c2ccc(Br)cc2)o1)N1CCN(c2ccccn2)CC1	68.7	n	n	n	n	n
O=C(O)c1ccc(F)c(S(=O)(=O)Nc2ccccc2Cl)c1	n	n	n	n	n	n
O=C(OCC(=O)N1CCCC1)c1ccccc1OCc1ccccc1	n	n	n	n	n	n
N#Cc1nc(COc2ccc(Cl)cc2Cl)oc1N1CCN(c2ccccc2)CC1	n	58	n	n	n	n
CC(=O)C1=C(Nc2ccc(C)cc2)CC(C)(O)C(C(C)=O)C1c1ccco1 (stereo not given)	n	n	n	n	n	n
COc1cc(S(=O)(=O)NCC2COCCO2)ccc1-n1cnnn1 (stereo not given)	n	n	n	n	n	n
CCOC(=O)c1c(C)n(CC(COC(C)=O)OC(C)=O)c2ccc(OC(C)=O)cc12 (stereo not given)	n	n	n	n	n	n
Cc1ccc(C)c2c1[nH]c1ccccc12	n	86	n	n	n	n
Cc1nn(C)c(C)c1S(=O)(=O)N(CC(=O)NCc1cccs1)c1ccc(C(C)C)cc1	x	x	n	x	x	n
Cn1nnnc1SCCNCc1cccc2ccccc12	n	86	n	n	n	n
CNC(=O)c1ccccc1NC(=O)c1cccc(S(=O)(=O)N2CCC(C)CC2)c1	73	90	n	n	n	n
CCc1ccc(NC(=O)CN2CCc3ccccc3C2)cc1	90	92	n	n	n	n
O=C(Nc1cc(C(F)(F)F)ccc1N1CCOCC1)c1cccs1	n	59	n	n	n	n
COc1ccc(OC)c(N(CC(=O)Nc2ccccc2C(=O)NCc2ccco2)S(C)(=O)=O)c1	91	90	n	n	n	n
COc1cc(NS(=O)(=O)c2ccc(NS(=O)(=O)c3ccccc3)cc2)nc(OC)n1	78	n	n	n	n	n
COc1cccc(C(=O)Nc2cccc(OCC(=O)O)c2)c1	n	70.1	n	n	n	n
CCSc1nc2c(c(=O)[nH]1)C(c1ccncc1)C(C(=O)OC(C)C)=C(C)N2 (stereo not given)	57	90	n	n	n	n
c1ccc(OCCCn2nnc(-c3cccnc3)n2)cc1	n	51	n	n	n	n
O=C(COc1ccccc1Cl)Nc1ccc(Cl)cn1	n	n	n	n	n	n
COc1ccccc1Oc1ccc(S(=O)(=O)N2CCOCC2)cc1S(=O)(=O)N1CCOCC1	x	x	n	x	x	n
CCOc1ccc(C(CC(=O)O)NC(=O)C23CC4CC(CC(C4)C2)C3)cc1 (stereo not given)	x	x	n	x	x	n
O=c1[nH]c2ccc(Cl)cc2c(-c2ccccc2)c1SC(=S)N1CCOCC1	n	n	n	n	n	n
CCCCOC(=O)C1CCCC(C(=O)OCCCC)N1 (stereo not given)	n	n	n	n	n	n
CN(C)c1nc(OCCNC(=O)Nc2ccccc2)nc(N2CCOCC2)n1	80	53	n	n	n	n
O=c1c2c3c(sc2n2cnnc2n1CCc1ccccc1)CCCC3	n	n	n	n	n	n
SMILES	CYP2C9 inhib	CYP2C19 inh	PostGolgi ctrl	CYP2C19 activ	CYP2C9 act	PostGolgi yeast
Cc1cccc(N2C(=O)C3C4C=CC(C4)C3C2=O)c1 (stereo not given)	n	n	n	n	n	n
Cn1nc(-c2ccccc2)c(C(O)c2ccccc2C(F)(F)F)c1Cl (stereo not given)	n	n	n	n	n	n
O=C(Cc1ccccc1)N/N=C/c1ccccc1OCc1ccc(Cl)cc1	62	n	n	n	n	n
COc1cc(S(=O)(=O)N2CCN=C2c2ccccc2)ccc1F	n	74	n	n	n	n
Cc1cc(C(=O)OCC(=O)Nc2cccc(S(=O)(=O)N3CCOCC3)c2)c(C)o1	83	73	n	n	n	n
N=c1c2c(-c3ccccc3)c(-c3ccccc3)n(Cc3ccccc3)c2ncn1CCO	n	n	n	n	n	n
CCOC(=O)N1CCC2(CC1)C(C#N)=C(N)Oc1c2c(C)nn1-c1cccc(Cl)c1	72	n	31	n	n	n
CC/C(=C\C(=O)c1ccncc1)Nc1ccc(Br)cc1	89.2	99.3	37.5	n	n	34.4
CCCc1[nH]nc2c1C(c1ccc(OCCN3CCOCC3)c(OC)c1)C(C#N)=C(N)O2 (stereo not given)	n	n	n	n	n	n
N#CCCN1CCN(C(CNS(=O)(=O)c2ccc(Cl)cc2)c2ccccc2)CC1 (stereo not given)	n	90	n	n	n	n
COc1ccc(-n2c(Cc3cccn3C)nnc2SCC(=O)Nc2cccc(F)c2)cc1	50	51	n	n	n	n
COC(=O)c1cc(OC)c(OC)cc1NC(=O)c1c(-c2ccccc2Cl)noc1C	56.4	n	37.0	n	n	n
CCOc1ccc(C(=O)N/N=C/c2ccc(-c3ccc(S(=O)(=O)Nc4ncccn4)cc3)o2)cc1	72.1	n	n	n	n	n
CCC(C(=O)Nc1ccccc1OC)n1c(C(=O)OC)cc2ccsc21 (stereo not given)	96	98	n	n	n	n
CCOc1cc(N2CCOCC2)c(OCC)cc1NC(=O)CN1CCc2ccccc2C1	n	n	39.0	n	n	n
CCn1c(CNC(=O)Cc2ccc(OC)cc2)nnc1SCC(=O)NC1CCCCC1	n	n	n	n	n	n
CSc1nc(Oc2ccc(F)cc2F)cc(C(F)(F)F)n1	n	n	n	n	n	n
O=C(c1cc2ccccc2oc1=O)N1CCN(c2ncccn2)CC1	n	87	n	n	n	n
N#Cc1c(N)nc(N2CCCC2)c(C#N)c1-c1ccc(Cl)cc1	n	n	n	n	n	n
CC(NC(=O)CSc1nc2ccccc2n1CCC#N)c1ccc(F)cc1 (stereo not given)	54.7	93.7	n	n	n	n
COc1ccc(-n2c3c(c(=O)[nH]c2=O)C(C(F)(F)F)(C(F)(F)F)N=C(CC(C)C)N3)cc1	n	n	n	n	n	n
CCCCCCC1CC(CSC(=N)N)OC1=O (stereo not given)	n	79	n	n	n	n
CCOC(=O)N1CCN(c2c(N3CCN(c4cccc(C(F)(F)F)c4)CC3)c(=O)c2=O)CC1	n	n	n	n	n	n
COc1cccc(C(=O)N2CCN=C2SCc2cccnc2)c1OC	n	86.3	n	n	n	n
CCSC1=C(C#N)C2(CCCCC2)C(C#N)C(=O)N1 (stereo not given)	n	n	n	n	n	n
SMILES	CYP2C9 inhib	CYP2C19 inh	PostGolgi ctrl	CYP2C19 activ	CYP2C9 act	PostGolgi yeast
COc1ccc(S(N)(=O)=O)cc1C(=O)NCC1(N2CCCCC2)CCCCC1	n	n	n	n	n	n
COc1ccc(N2CCN(Cc3oc(CO)cc(=O)c3O)CC2)cc1	n	n	n	n	n	n
Cc1ccc(NC(=O)N(CCCN2CCOCC2)Cc2cccnc2)cc1C	96	100	n	n	n	n
CCN1CCN(C(=O)c2cc3sccc3n2CC(=O)c2ccccc2)CC1	n	59	n	n	n	n
COc1cc(SC)ccc1C(=O)OC1CCOC1=O (stereo not given)	n	n	n	n	n	n
Cc1ccc(O)c(C(=O)c2cnc3c(c2)CN(C)C(=O)N3)c1	n	n	n	n	n	n
